Screening results deposited in PubChem by National Center for Advancing Translational Sciences (NCATS).
AmpC detergent: qHTS Inhibitors of AmpC Beta-Lactamase (assay with detergent) | P00811 | AmpC hydrolysis of nitrocefin, absorbance 480 nm, 0.01% Triton | Potency, µM (titrated, usually from 114 µM), without a hit: top-dose activity change, negative = inhibition, most hits filed as inhibitors | actives 0.041% (n = 370,000); active = well fitted curve in the direction sought with a large enough effect; inconclusive = small, poorly fitted or top-dose-only effect, or another doubt; inactive = no such curve, though single readings can be large; an effect the other way counts as inactive or inconclusive;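 also: potency is read from the fitted curve at half-maximal effect; 0% = no-compound wells and -100% = no-enzyme wells; nearly all actives have a fitted effect of over 25% in size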
Target sequence (P00811 whole entry, looked up): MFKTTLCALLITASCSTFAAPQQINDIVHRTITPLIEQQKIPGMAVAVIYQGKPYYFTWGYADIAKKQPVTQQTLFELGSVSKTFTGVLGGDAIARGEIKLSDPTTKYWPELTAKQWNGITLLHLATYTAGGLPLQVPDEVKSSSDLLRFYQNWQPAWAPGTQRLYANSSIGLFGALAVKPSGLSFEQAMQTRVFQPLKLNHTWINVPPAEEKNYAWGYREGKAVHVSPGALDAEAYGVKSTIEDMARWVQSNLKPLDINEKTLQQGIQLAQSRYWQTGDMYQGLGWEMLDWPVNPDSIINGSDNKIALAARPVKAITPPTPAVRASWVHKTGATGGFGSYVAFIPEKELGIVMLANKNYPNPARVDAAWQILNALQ
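20 mM phosphate pH 7.0 + 0.01% (detergent screen) or 0.0001% Triton X-100; 5.3 nM AmpC reagent; cpd preinc 15 min RT; nitrocefin (800 uM stock) to start; A480 q20 s × 4 min; Activity was normalised to no-enzyme and no-compound control wells.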
AmpC inh no detg: qHTS Inhibitors of AmpC Beta-Lactamase (assay without detergent); AmpC nitrocefin hydrolysis, absorbance 480 nm, 0.0001% Triton; actives 0.52% (n = 330,000); Potency, µM (titrated, usually from 57.1 µM), without a hit: at the top dose activity change, negative = inhibition, actives largely listed as inhibitors; AID 485341, 2010; active = well fitted curve in the direction sought with a large enough effect; inconclusive = small, poorly fitted or top-dose-only effect, or another doubt; inactive = no such curve, though single readings can be large; an effect the other way counts as inactive or inconclusive;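 also: potency is read from the fitted curve at half-maximal effect; plate controls were no compound for no effect and no enzyme for full effect; nearly all actives have a fitted effect of over 20% in size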
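20 mM phosphate pH 7.0 + 0.01% (detergent screen) or 0.0001% Triton X-100; 5.3 nM AmpC reagent; cpd preinc 15 min RT; nitrocefin (800 uM stock) to start; A480 q20 s × 4 min; Activity was normalised to no-enzyme and no-compound control wells.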
AMA1 RON2 block: qHTS for Inhibitors of AMA1-RON; Towards Development of Antimalarial Drug Lead: Primary Screen. Plasmodium falciparum AMA1 (3D7) - RON2 peptide interaction. AlphaScreen AMA1-biotinylated RON2 peptide binding. Potency, µM (highest dose often 58.2 µM), for inactives: at the top dose activity change, negative = inhibition, actives largely listed as inhibitors. actives 0.2% (n = 360,000). AID 720542, 2013; active = well fitted curve in the direction sought with a large enough effect; inconclusive = small, poorly fitted or top-dose-only effect, or another doubt; inactive = no such curve, though single readings can be large; an effect the other way counts as inactive or inconclusive;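 also: potency is read from the fitted curve at half-maximal effect; 0% = vehicle wells and -100% = peptide control; nearly all actives have a fitted effect of over 45% in size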
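AMA1 (3D7) with his tag at 25 nM final met compounds first, then biotinylated RON2 peptide at 25 nM; detection used donor plus acceptor beads, 10 µg/mL apiece, read by AlphaScreen after 30 min at room temperature.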
NS1 function inh: qHTS Assay for Inhibitors of Influenza NS1 Protein Function. AID 2326, 2010. actives 0.4% (n = 270,000). Potency, µM (doses to about 46.1 µM), for inactives: top-dose activity, positive = more growth; also: potency is read from the fitted curve at half-maximal effect; actives are rising curves; nearly all actives have a fitted effect of over 50% in size
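OD600 was taken as the measure of yeast growth restored by compound in an NS1-expressing S. cerevisiae strain. Cells had been washed out of glucose medium and diluted 1:100 into galactose -URA medium, pH 6.0.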
SARS PLpro yeast: qHTS of Yeast-based Assay for SARS-CoV PLP | Potency, µM (titrated, usually from 32.9 µM), inactives show at the top dose activity, positive = growth rescue, most hits filed as activators | actives 0.19% (n = 330,000) | AID 485353, 2010 | S. cerevisiae expressing SARS-CoV PLpro, growth rescue; also: potency is read from the fitted curve at half-maximal effect; 0% is about no effect; nearly all actives have a fitted effect of over 55% in size
NS1 inh valid: Assay for Inhibitors of Influenza NS1 Protein Function: Hit Validation; 1,400 tested, under 10 active; shares compounds with NS1 function inh; activity change, negative = inhibition, % at 32.9 µM; AID 492980, 2010; influenza NS1 function cell assay, 15-point titration; also: 0% is about no effect
Flu PR8 replic: Assay for Inhibitors of Influenza NS1 Protein Function: Influenza virus replication assay in MDCK cells infected with virus A/PR/8/34. shares compounds with NS1 function inh. MDCK infected influenza A/PR/8/34, virus titer TCID50; hits give low values. virus titer (log TCID50), log10 TCID50 at 5 µM. actives 30% (n = 95); call rule not given here
Numbers without * were called inactive; u = inconclusive; x = no result shown. The list is not random: actives were taken first. Their share in the collection is about 0.99%. Unless noted, calls follow the shape of the full dose curve.

SMILES	AmpC detergent	AmpC inh no detg	AMA1 RON2 block	NS1 function inh	SARS PLpro yeast	NS1 inh valid	others
Cn1nc(-c2ccccc2)cc1NC(=O)c1ccccc1	-8%	-2%	2%	-9%	0%	x
CC(C)(C)c1nnc(N/N=C/c2ccccc2)n(N)c1=O	-15%	-8%	57%	u	-19%	u
COc1ccc(-c2noc(CCC(=O)O)n2)cc1	u	10%	3%	3.5µM*	u	-30
COC1=C(Nc2ccc(C)cc2)C(=O)c2ccccc2C1=O	-3%	-30%	10µM*	-5%	-24%	x
O=C1C=CC(=O)C(C2=C3C(=O)N(CCc4ccccc4)CC(=O)N3CCC2)=C1	u	-43%	-6%	14µM*	-1%	3
Cc1cccc(NC(=O)CSc2nnc([C@@H](N)Cc3c[nH]c4ccccc34)o2)c1C	-7%	89%	64%	11µM*	2%	15
O=C(c1cc(-c2ccncc2)nc2ccccc12)N1CCN(c2ccc(N3CCOCC3)nn2)CC1	2%	106%	5%	u	9%	-33
Cc1cccc(N2CCN(C(=O)C3CCN(Cc4nc(-c5ccc(Cl)cc5)oc4C)CC3)CC2)c1C	5%	x	x	x	x	x
C=CCc1ccccc1OCc1nc2ccccc2n1CC	3%	x	x	x	x	x
Cc1cccc(N2C(=O)NC(=O)C3(Cc4cc(C)ccc4N(C)C3)C2=O)c1 (stereo not given)	u	-31%	3%	4.5µM*	3%	13
Cc1ccc(OCC(=O)Nc2ccc(Cl)c(-c3nc4ncccc4o3)c2)cc1C	6%	x	x	x	x	x
O=C(N/N=C/c1ccc(N2CCOCC2)s1)c1ccc(NS(=O)(=O)c2cccs2)cc1	1%	-23%	83%	10µM*	0%	36
CCCc1cnc2c(c1SCC(=O)Nc1ccc([N+](=O)[O-])cc1)c(=O)n(C)c(=O)n2C	4%	x	x	x	x	x
CSc1nc(N(CCO)CCO)c2sc3nc(-c4ccco4)c4c(c3c2n1)CCC4	2%	153%	11µM*	u	2%	x
CCn1c(CNC(=O)C2CCCCC2)cc2ccccc21	-3%	-7%	2%	u	-5%	-7
Cc1ccc(CNC(=O)CNS(=O)(=O)c2cccs2)cc1	8%	x	x	x	x	x
Cc1cccc(NC(=O)c2cc(NC(=O)c3ccccc3)ccc2N2CCCCC2)c1	-12%	1%	-6%	u	-2%	2	Flu PR8 replic=8.5
Cc1ccc(-c2csc(NC(=O)c3cccc([N+](=O)[O-])c3)n2)cc1	-5%	-15%	10%	5µM*	7%	1
Cc1ccc2oc(-c3ccc(C)c(NC(=O)c4ccc(-c5ccccc5[N+](=O)[O-])o4)c3)nc2c1	-5%	x	x	x	x	x
COc1ccc(-c2[nH]c3ccccc3c2SCCNC(=O)c2cc3ccccc3oc2=O)cc1	-6%	-35%	-8%	10µM*	7%	2
Cc1ccc(-n2nc(C)c3c2OC(N)=C(C#N)C3c2ccoc2)cc1 (stereo not given)	-15%	-33%	-6%	2.5µM*	5%	7
COc1ccc(NC(=O)CN(C)CC(=O)N(CC(C)C)c2c(N)n(CC(C)C)c(=O)[nH]c2=O)cc1	x	8%	16%	x	1%	x
O=C(N/N=C/c1c(O)n(Cc2ccccc2)c(=O)c2ccccc12)c1cccnc1	-8%	-50%	47%	x	u	x
CCOC(=O)c1ccc(NC(=O)CSc2nc(C)cc(=O)[nH]2)cc1	0%	-29%	-28%	u	-5%	-10	Flu PR8 replic=8
CCOc1cc(/C=C/C(=O)O)ccc1OCc1ccccc1	7%	-16%	-7%	x	2%	x
SMILES	AmpC detergent	AmpC inh no detg	AMA1 RON2 block	NS1 function inh	SARS PLpro yeast	NS1 inh valid	others
O=C(O)c1cccc(Cn2c(Cl)c(/C=N/NC(=O)c3ccccc3Cl)sc2=O)c1	1%	-23%	15%	0.79µM*	4%	7
CN(C(=O)c1cc2nc(-c3ccc4c(c3)OCO4)cc(C(F)(F)F)n2n1)c1ccc(OC(F)(F)F)cc1	2%	x	x	x	x	x
O=S(=O)(c1ccc2ccccc2c1)N1CCN(C(=S)Nc2ccc(F)cc2)CC1	-9%	-26%	8%	11µM*	11%	-15
CC(C)OCCCn1c(SCc2ccccc2C#N)nc2c(sc3ccccc32)c1=O	-4%	x	x	x	x	x
COc1ccc2oc(/C=C/N(C)C)c(C(=O)c3ccc(Cl)cc3)c2c1	-3%	-56%	0%	13µM*	16%	-28
CCOc1ccc(C(=O)Cn2cnnc2C#N)cc1	u	-34%	5%	u	1%	6
O=C(O)[C@@H](O)[C@@H](O)C1[O][Sb][O][C@@H]1CO (stereo not given in full)	x	x	x	0%	x	x
CCOc1ccc(S(=O)(=O)c2c(C(=O)c3ccc(C)cc3)cnc3cc4c(cc23)OCCO4)cc1	-7%	-6%	-2%	14µM*	-2%	-14
COc1ccc(NC(=S)NCCC(c2ccccc2)c2ccccc2)c(OC)c1	u	-35%	46%	11µM*	-2%	u
CC(=O)OC1c2ccccc2C(=O)N1c1ccccc1C (stereo not given)	-8%	-15%	1%	7%	5%	x
Cc1ccc(CN(CC2CCCO2)C(=O)CN2C(=O)C(C(C)C)Oc3ccccc32)o1 (stereo not given)	-6%	98%	-6%	-11%	1%	x
COc1ccccc1Nc1nc(N)nc(CN2CCC(C)CC2)n1	5%	-18%	-7%	x	1%	x
Cc1ccccc1Nc1n[nH]c(=S)s1	x	x	102%	x	x	x
O=C(O)c1cccc(CN2C(=O)CSC2=O)c1	-3%	-3%	7%	22µM*	4%	-9
Cc1ccc(N(CC(=O)N/N=C/c2ccco2)S(=O)(=O)c2ccccc2)cc1	3%	-31%	8%	11µM*	1%	-19	Flu PR8 replic=7.7
Cc1cc(NC(=O)CSCC(=O)Nc2cc(C(F)(F)F)ccc2N2CCCCC2)no1	x	x	1%	x	x	x
